# Results published in the OligoGym collection.
# Columns and labels:
# Assay in all cases: pooled miR-30 sensor sort-seq; sequence = guide strand
# Settings in all cases: shRNA
# RAB11A = target: RAB11A
# QSER1 = target: QSER1
# QSOX1 = target: QSOX1
# PYROXD1 = target: PYROXD1
# RAI2 = target: RAI2
# RAET1E = target: RAET1E
# RAD9A = target: RAD9A
# RANBP9 = target: RANBP9
# RANGAP1 = target: RANGAP1
# Note: reference of the scale not given here.
sequence,measurement,setting,value
ATGAATAGGAACCACATTGTTG,sensor-assay potency score (higher = more potent),RAB11A,-1.36
TTTATCAGAAGTAGCATCCAAA,sensor-assay potency score (higher = more potent),QSER1,-0.195
TAAGCGGTATAGAAGGACCTGG,sensor-assay potency score (higher = more potent),QSOX1,-0.156
TAACTTGATCTTCAAGACGGGA,sensor-assay potency score (higher = more potent),QSER1,-1.26
TTGTCTGAAAAGCAGCTTCTAC,sensor-assay potency score (higher = more potent),RAB11A,-1.05
TTAAAGTAAAATACAACCGATT,sensor-assay potency score (higher = more potent),PYROXD1,-0.766
TTATTTCTCGCAAAGAATCCAT,sensor-assay potency score (higher = more potent),QSOX1,-0.0879
TTGAAGAACCTCACAGTCGGGA,sensor-assay potency score (higher = more potent),QSOX1,0.0825
TAGATTTGCTTCTAGCTTCCTT,sensor-assay potency score (higher = more potent),PYROXD1,0.523
TTGCTTCTGAGAAACAATGCGG,sensor-assay potency score (higher = more potent),RAB11A,-0.544
TTTATAAAACCAATGCACCTTT,sensor-assay potency score (higher = more potent),RAI2,-0.626
TTCCATGTCTCCTTGATCTTAC,sensor-assay potency score (higher = more potent),RAET1E,-0.262
TTCTTTAACTTTATGCTCCGGT,sensor-assay potency score (higher = more potent),RAI2,0.268
TTGTTGTCACTGTTGTACTGAA,sensor-assay potency score (higher = more potent),RAET1E,-0.561
TCATTGGCAAAGTCGTCCGGGT,sensor-assay potency score (higher = more potent),RAD9A,-0.913
TATCTGAAGCATTTACTGGTGA,sensor-assay potency score (higher = more potent),RAET1E,0.282
TCAGCCTTGACTTCGCCGCTGG,sensor-assay potency score (higher = more potent),RAI2,-0.358
TTCATGATTAATTACTGTCCAG,sensor-assay potency score (higher = more potent),RAET1E,-0.655
TAACTGTCTTGAGACTTTGGAC,sensor-assay potency score (higher = more potent),RANBP9,-0.743
TAATTCTTCTAGAACGGTCTGG,sensor-assay potency score (higher = more potent),RANBP9,0.443
TTTCTTTAACTTTATGCTCCGG,sensor-assay potency score (higher = more potent),RAI2,-0.775
TTGGACTACTAAAAGGTCGAGG,sensor-assay potency score (higher = more potent),RANBP9,-0.167
TTCGGTGTCACAATCTTCCATT,sensor-assay potency score (higher = more potent),RANBP9,-0.713
TACTACAACTTTCAAAACCTGA,sensor-assay potency score (higher = more potent),RANBP9,-0.44
TTTGATGTCACAAAGGAGCATC,sensor-assay potency score (higher = more potent),RAET1E,-0.244
TTGACCTTGTCTTCACTCTTGA,sensor-assay potency score (higher = more potent),RANGAP1,0.405
TCACATCTTTAGCATCTTCTGC,sensor-assay potency score (higher = more potent),RANGAP1,-0.932
TTCACGTTGACAAAACATCTCG,sensor-assay potency score (higher = more potent),RAET1E,-0.11
TCGGATTGAGCTCTGGTGCGGA,sensor-assay potency score (higher = more potent),RAI2,-0.201
TTTTGTATCATGGTCTGCCATT,sensor-assay potency score (higher = more potent),RANBP9,-1.46
TTGACAAAACATCTCGACTTGC,sensor-assay potency score (higher = more potent),RAET1E,-0.439
TAACAGGATAACTGTCTTGAGA,sensor-assay potency score (higher = more potent),RANBP9,-1.15
TTCAGAACTCTGAGGCACCGGG,sensor-assay potency score (higher = more potent),RAI2,-0.474
TTTATAGTGAAGTTGAAGCAAA,sensor-assay potency score (higher = more potent),RAET1E,-1.04
TTGAAGGAGAAGTTTTTGGTGG,sensor-assay potency score (higher = more potent),RAI2,-0.107
TAGTAGACTGAATGCATCCTTC,sensor-assay potency score (higher = more potent),RANBP9,-0.448
